In the library only some 4.5% were active in any assay of this set; here they are far more common.
Beta cell apopt: blocks beta cell apoptosis; protection from apoptosis, % (test concentration not listed); 300,000 tested, 0.8% active; AID 435005; INS-1E cytokine-induced death, ATP luminescence, 48 h; percent of positive-control rescue, neutral wells zero;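 active means Every replicate reaches about 75%, or at least half do and their mean reaches it too, limit read from the data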;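 further: higher means more ATP so stronger rescue from cytokine killing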
697 NFkB inh: lowers PMA/ionomycin-induced NF-kB signal in 697 B cells | 697 B-cell NF-kB luciferase reporter, 16 h | inhibition, % at 4 µM | 330,000 tested, 0.33% active | AID 435022; in the data active means inhibition above about 35%
Gli-Sufu block: Gli-Sufu pathway antagonism; Sufu-KO-LIGHT fibroblasts, Gli luciferase reporter luminescence; inhibition, % at 5 µM; 340,000 tested, 0.74% active; AID 588413;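 active means inhibition above about 55%, limit read from the data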
CSC inhib: blocks cancer stem cells | cancer stem cell-like cells viability, luminescence | inhibition, % at 7.5 µM | 300,000 tested, 1.1% active | AID 2717; in the data active means inhibition above about 75%; tested in HMLE shEcad cells
Jurkat NFkB inh: inhibitors of the PMA/ionomycin-induced NF-kB reporter in Jurkat cells; PMA/ionomycin-induced NF-kB luciferase reporter, luminescence; inhibition, % at 4 µM; 330,000 tested, 0.53% active; AID 435003; in the data active means inhibition above about 50%
Mdm2-MdmX inh: inhibitors of human Mdm2/MdmX interaction | SaOS-2 split-luciferase Mdm2/MdmX complementation, luminescence | inhibition, % at 8 µM | 330,000 tested, 3% active;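 active means inhibition of at least 50% at 8 µM in the primary screen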
Target sequence (O15151 whole entry, looked up): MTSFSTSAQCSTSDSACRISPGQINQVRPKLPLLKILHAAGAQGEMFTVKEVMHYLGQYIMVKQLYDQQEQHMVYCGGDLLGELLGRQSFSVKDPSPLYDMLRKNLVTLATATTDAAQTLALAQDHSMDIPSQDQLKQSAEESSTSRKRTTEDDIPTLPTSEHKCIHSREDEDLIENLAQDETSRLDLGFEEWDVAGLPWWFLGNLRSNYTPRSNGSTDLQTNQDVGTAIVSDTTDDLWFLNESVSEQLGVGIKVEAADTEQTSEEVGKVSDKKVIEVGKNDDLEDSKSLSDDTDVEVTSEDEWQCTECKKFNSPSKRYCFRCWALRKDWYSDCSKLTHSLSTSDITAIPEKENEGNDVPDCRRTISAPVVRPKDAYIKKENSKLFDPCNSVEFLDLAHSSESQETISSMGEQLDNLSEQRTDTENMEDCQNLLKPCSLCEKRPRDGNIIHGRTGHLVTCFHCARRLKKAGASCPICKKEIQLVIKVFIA
Target sequence (Q00987 whole entry, looked up): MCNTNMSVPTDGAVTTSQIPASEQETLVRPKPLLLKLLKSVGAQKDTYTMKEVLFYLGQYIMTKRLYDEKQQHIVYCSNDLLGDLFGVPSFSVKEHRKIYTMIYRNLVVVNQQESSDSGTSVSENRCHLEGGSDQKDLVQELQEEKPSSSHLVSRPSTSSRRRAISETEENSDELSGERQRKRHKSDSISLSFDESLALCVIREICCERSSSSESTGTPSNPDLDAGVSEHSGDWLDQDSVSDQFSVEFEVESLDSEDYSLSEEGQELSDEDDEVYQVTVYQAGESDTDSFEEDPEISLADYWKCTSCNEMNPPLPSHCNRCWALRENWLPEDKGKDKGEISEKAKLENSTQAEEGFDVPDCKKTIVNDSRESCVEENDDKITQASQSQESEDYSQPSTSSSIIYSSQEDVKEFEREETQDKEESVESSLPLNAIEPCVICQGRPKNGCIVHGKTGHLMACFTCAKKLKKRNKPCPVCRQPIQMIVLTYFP
Mdm2 MdmX conf: confirmation of human Mdm2/MdmX interaction inhibitors. shares compounds with Mdm2-MdmX inh. Mdm2-MdmX binding, luminescent assay. inhibition, % at 8 µM. 10,000 tested, 55% active; in the data active means inhibition above about 40%
Full FLuc ctr: counter-screen for Mdm2/MdmX inhibitors: full-length luciferase; shares compounds with Mdm2-MdmX inh; SaOS-2 full-length luciferase counterscreen, luminescence; inhibition, % at 8 µM; 6,200 tested, 77% active; AID 504607;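 active means mean inhibition at 8 µM reaching about 37%, which flags the compound as non-specific, limit read from the data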;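 further: p53-null SaOS-2 cells with luciferase driven by a doxycycline-inducible promoter; compound on cells about two nights before reading with doxycycline added after day one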
Numbers stand for hits; 0 = inactive; - = not tested or not shown.

SMILES	Beta cell apopt	697 NFkB inh	Gli-Sufu block	CSC inhib	Jurkat NFkB inh	Mdm2-MdmX inh	Mdm2 MdmX conf	Full FLuc ctr
O=C(Nc1ccc(F)cc1)c1nc(S(=O)(=O)Cc2ccccc2)ncc1Cl	0	0	0	107.9	0	95.8	94.5	52.1
CC1=C(C(=O)Nc2cc(C(=O)NCCC(C)C)ccc2C)SCCO1	0	0	0	0	0	0	-	-
O=C(Nc1ccc(Cl)c(Cl)c1)Nc1cc(S(=O)(=O)N2CCOCC2)ccc1N1CCCC1	0	0	0	0	0	53	0	-
CCC(Oc1ccccc1)C(=O)NCCCN1CCOCC1 (stereo not given)	0	0	0	0	0	0	-	-
CC(Sc1nc(N)cc(N)n1)C(=O)Nc1ccc(N2CCOCC2)cc1 (stereo not given)	0	0	0	0	0	0	-	-
O=C(NC(=C(Cl)Cl)S(=O)(=O)c1ccc(Cl)cc1)c1ccccc1	0	0	0	0	0	62	58	0
O=c1cc(O)c2sc(Nc3ccc(Cl)c(F)c3)nc2[nH]1	0	0	0	0	0	72	56	45
O=C(Cc1ccc(O)cc1)N/N=C/c1cccnc1	0	0	0	0	0	0	-	-
COc1cc([N+](=O)[O-])cc(/C=N/NC(=O)C(C)Nc2cccc(C)c2)c1O (stereo not given)	-	0	0	-	0	0	-	-
CC(NC(=O)CN1C(=O)NC(Cc2ccccc2)(Cc2ccccc2)C1=O)C12CC3CC(CC(C3)C1)C2 (stereo not given)	0	0	0	0	0	77	45	65
Cc1ccc(NC(=O)c2cc(-c3cc(C)c(C)cc3O)n[nH]2)cc1C	0	0	0	0	0	0	-	-
COc1ccc(C)cc1N(CC(=O)Nc1ccc(S(=O)(=O)N2CCCC2)cc1)S(C)(=O)=O	0	0	0	0	0	0	-	-
O=C(NCCCN1CCCC1)c1ccc2c(c1)N(Cc1ccc(F)cc1)C(=O)c1ccccc1S2=O (stereo not given)	0	0	0	0	0	0	-	-
CCCCOc1ccc(C(=O)N/N=C/c2ccc(OCCN3CCCCC3)c(OC)c2)cc1	0	0	0	0	0	80.6	0	-
Cc1cccc2sc(NNC(=O)c3cc(-c4cccs4)nc4ccccc34)nc12	-	0	0	103.2	0	81.9	51.3	61.0
CC(C)C(=O)NC(c1ccc([N+](=O)[O-])cc1)c1c(O)ccc2ccccc12 (stereo not given)	0	0	0	-	0	0	-	-
COc1ccc(S(=O)(=O)N2CC(C(=O)O)Oc3ccccc32)cc1 (stereo not given)	0	0	0	0	0	0	-	-
CCOCCc1nn2c(=O)cc(CSCC(=O)Nc3cc(C)cc(C)c3)nc2s1	0	0	0	0	0	0	-	-
CCOc1cc(/C=N\NC(=O)Cc2ccccc2)ccc1OCC(=O)Nc1ccc(C)c(C)c1	0	0	0	0	0	94.1	75.2	75.9
CCn1c(SCC(=O)Nc2ccc(NC(C)=O)cc2)nc2c([nH]c3ccccc32)c1=O	0	0	0	0	0	52.5	43.7	44.1
COCCCNc1c2c3c(cccc3[nH]c1=O)C(=O)c1ccccc1-2	0	0	0	0	0	57.1	57.8	86.3
COc1ccc2[nH]c(=O)c(CN(CCO)S(=O)(=O)c3c(C)ccc4nsnc34)cc2c1	0	0	0	0	0	0	-	-
CC(=O)O[C@H]1[C@H](O)[C@H](Oc2c(O)c(C)c3c4c2[C@@H](C)CC[C@@H]4[C@@H](C)C[C@H]3C=C(C)C)O[C@@H](C)[C@H]1O	-	0	0	-	0	73.8	0	-
COc1ccc(NC(=O)Cn2nnc(C(=O)NCc3ccc(C)cc3)c2N)cc1OC	0	0	0	0	0	0	-	-
Cc1ccc(NC(=O)CSc2nnc(-c3ccoc3C)n2CCCN(C)C)cc1Cl	0	0	0	0	0	0	-	-
SMILES	Beta cell apopt	697 NFkB inh	Gli-Sufu block	CSC inhib	Jurkat NFkB inh	Mdm2-MdmX inh	Mdm2 MdmX conf	Full FLuc ctr
C[C@H]1CC[C@H]2C(=O)N3[C@H](c4ccccc4Br)[C@@H](C)CC[C@H]3C(=O)N2[C@@H]1c1ccccc1Br	110	0	-	0	0	79	51	68
Fc1ccc(/C=N/NC(=S)Nc2ccc(Cl)cc2Cl)cc1	0	0	0	0	0	85	66	58
Cc1cc(C)cc(NC(=O)CCc2c(C)nn(-c3ccc(N4CCOCC4)nn3)c2C)c1	-	0	0	0	0	0	-	-
COc1ccc(Cl)cc1NC(=O)c1nnn(CC(=O)Nc2ccc3c(c2)OCO3)c1N	-	0	0	0	0	93.3	53.2	0
COc1ccc(-c2csc(NC(=S)NC(=O)c3ccccc3)n2)cc1Br	-	0	0	-	0	55.5	0	85.0
C/C(=N\NC(=O)c1c(Br)c(C)nn1C)c1ccc(NC(=O)C(C)Oc2ccc(Cl)cc2C)cc1 (stereo not given)	-	0	0	0	0	62	0	-
Cc1ccc(CSc2[nH]c(=O)ncc2C)cc1	0	0	0	0	0	0	-	-
O=c1c2ccccc2sn1-c1ccc(F)cc1	0	0	0	0	0	51	0	-
O=C(NCCCn1ccnc1)c1ccc(COc2ccccc2)o1	-	0	0	0	0	0	-	-
Cc1cc(OCC(O)CNC(C)c2ccccc2)ccc1C(C)C (stereo not given)	0	0	0	0	0	59	0	-
Cc1ccc(S(=O)(=O)N2CCC(C(=O)O)CC2)cc1	0	0	0	0	0	0	-	-
O=[N+]([O-])c1cc(/C=N/NC(=S)Nc2ccccc2Cl)ccc1Cl	0	0	0	84	0	59	0	-
Cc1ccc(NC(=O)c2ccc3nc(N4CCOCC4)sc3c2)c(Cl)c1	0	0	0	0	0	0	-	-
Clc1ccc2oc3c(Cl)ncnc3c2c1	0	0	0	0	0	71.1	0	-
Cc1ccc(-n2nc3c([n+]2[O-])CCc2c-3no[n+]2[O-])cc1	0	0	0	0	0	53	0	-
Cc1ccc(Cl)cc1N1CCN(C(=O)c2noc(C(C)C)c2[N+](=O)[O-])CC1	0	0	0	0	0	68	64	37
CCn1c2ccccc2c2cc([N+](=O)[O-])ccc21	0	0	0	0	0	0	-	-
c1ccc(Cn2c(CSc3nnnn3-c3ccccc3)nc3ccccc32)cc1	0	0	0	0	0	0	-	-
C#CCOCCOCCOCCNc1nc(N2CCN(C(=O)CCCCCCCCCCNC(=O)[C@@H](CCSC)n3cc(CCO)nn3)CC2)nc(N2CCN(C(=O)CCCCCCCCCCNC(=O)[C@H]([C@@H](C)CC)n3cc(CCCCCN)nn3)CC2)n1	99	0	0	0	0	92	0	-
Cc1cc(NC(=O)CSc2nc3c(sc4ccccc43)c(=O)n2CCc2ccccc2)n[nH]1	0	0	0	0	0	62	0	-
CCCCN(C(=O)c1ccncc1)c1c(N)n(CCC)c(=O)[nH]c1=O	0	0	0	0	0	0	-	-

Compound activity deposited in PubChem by several laboratories.
